Here are results for 39 compounds from PubChem BioAssay (EPA / NIEHS).

Active and inactive are the calls of the source. Rule for the calls: active = hit-call score of the fitted dose curve at least 0.9, where 1 is the maximum; inactive = score below 0.9.

The first test in a line: ATG_AP_1_CIS: Attagene CIS-FACTORIAL HepG2 Assay for human Activator Protein 1 (AP-1) (AID 2282931). The conditions noted are these: HepG2 Attagene cis-factorial AP-1 reporter mRNA; actives raise or lower the signal. In a few lines: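 Fluorescence of labelled PCR fragments separated by capillary electrophoresis gives reporter mRNA levels. HepG2 with transfected cis-regulated reporter units, 24 h exposure; DMSO serves as baseline for bidirectional curve fits.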
As to `NNCCO`, the compound was classed as inactive.
Same read-out and setting: the value for `ClCCN1CCOCC1` was “inactive”.
The AC50 is the concentration giving half of the maximal activity seen. In the case of `C[C@@H]1O[C@@H](O[C@H]2C[C@@H](O)[C@]3(CO)[C@H]4[C@H](O)C[C@]5(C)[C@@H](C6=CC(=O)OC6)CC[C@]5(O)[C@@H]4CC[C@]3(O)C2)[C@H](O)[C@H](O)[C@H]1O`, the AC50 was 0.215 µM (active).
Regarding `CCOP(=O)(OCC)OC(=CCl)c1ccc(Cl)cc1Cl`, the compound was classed as inactive.
Still for that read-out and setting: the value for `O=C(CCl)Nc1ccccc1` was “inactive”; that for `O=[N+]([O-])c1cccc2ccccc12` was “inactive”.
The same measure, in the same setting: the entry for `O=C1C[C@@H]2OCC=C3CN4CC[C@]56c7ccccc7N1[C@H]5[C@H]2[C@H]3C[C@H]46` is “inactive”; for `CCOP(=S)(OCC)OP(=S)(OCC)OCC` it is “inactive”; for `CC(C)(c1ccc(O)c(-c2ccccc2)c1)c1ccc(O)c(-c2ccccc2)c1` it is “inactive”.
On the same count and under the same terms, the entry for `CC1(C)[C@H](C(=O)O[C@H](C#N)c2cccc(Oc3ccccc3)c2)[C@@H]1/C=C(\Cl)C(F)(F)F` is “inactive”.
With `CC(C)(c1ccccc1)c1cc(-n2nc3ccccc3n2)c(O)c(C(C)(C)c2ccccc2)c1`, the outcome was inactive.
Same read-out and setting: the value for `FC(F)OCC(F)(F)C(F)(F)F` was “inactive”.
On the same count and under the same terms, the entry for `CCN(N=O)C(N)=O` is “inactive”; for `Oc1ccc(Cc2ccc(O)cc2)cc1` it is “inactive”; for `CCOc1ccc(N)cc1` it is “inactive”.
Still for that read-out and setting: the value for `CCCCOP(=O)(CCCC)OCCCC` was “inactive”.
As for `O=C(CBr)c1ccc(O)cc1`, the result was inactive.
Regarding `ClCc1ccccc1CCl`, the AC50 was 59.7 µM (active).
Turning to `N#CCCC(Br)(C#N)CBr` (stereo not given), the call was inactive.
Take `c1cc[c]([Sb]([c]2ccccc2)[c]2ccccc2)cc1`: the AC50 was 68.5 µM (active).
In the case of `O=[N+]([O-])c1cc([As](=O)(O)O)ccc1O`, the outcome was inactive.
On the same count and under the same terms, the entry for `CC(C=O)Cc1ccc2c(c1)OCO2` (stereo not given) is “inactive”; for `CCCCOC(C)=O` it is “inactive”.
Take `O=S(=O)(C(Cl)(Cl)Cl)C(Cl)(Cl)Cl`: the AC50 was 2.78 µM (active).
Take `OC[C@@H](O)[C@H]1O[C@@H]2O[C@H](C(Cl)(Cl)Cl)O[C@@H]2[C@H]1O`: the call was inactive.
Same read-out and setting: the entry for `C=CC(Cl)CCl` (stereo not given) is “inactive”; for `CC(C)(C1CCC(O)CC1)C1CCC(O)CC1` (stereo not given) it is “inactive”; for `CCNc1nc(NCC)nc(SC)n1` it is “inactive”.
The same measure, in the same setting: the entry for `O=c1[nH]c(=O)n(Cl)c(=O)n1Cl` is “inactive”; for `C=CCOC(N)=O` it is “inactive”.
On the same count and under the same terms, the entry for `N#CS` is “inactive”; for `CCCCC(CC)C(=O)Cl` (stereo not given) it is “inactive”.
With `O=S1(=O)OC(c2cc(Br)c(O)c(Br)c2)(c2cc(Br)c(O)c(Br)c2)c2ccccc21`, the call was inactive.
Still for that read-out and setting: the entry for `O=C=Nc1ccc(Cl)cc1` is “inactive”.
`CC(C)(C)c1cc([N+](=O)[O-])cc(C(C)(C)C)c1O`: the AC50 was 0.948 µM (active).
With `Cc1cc(Cl)ccc1OC(C)C(=O)O` (stereo not given), the outcome was inactive.
The same measure, in the same setting: the value for `C[N+](C)(C)Cc1ccccc1` was “inactive”; that for `CCOP(=S)(OCC)Oc1ccc(Cl)cc1Cl` was “inactive”; that for `Fc1cccc(Cl)c1CCl` was “inactive”.

A short description of another test: ATG_AP_2_CIS: Attagene CIS-FACTORIAL HepG2 Assay for human Activator Protein 2 (AP-2) (AID 2282932). As to conditions: HepG2 AP-2 cis-reporter, Attagene transcription factor profiling; actives raise or lower the signal. The gist of the method:
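Step one: transient transfection of HepG2 with reporter transcription units. Step two: 24 h chemical exposure. Step three: RNA extraction, RT-PCR, labelled fragment analysis by capillary electrophoresis; DMSO serves as baseline.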
In the case of `NNCCO`, the result was inactive.
In the case of `ClCCN1CCOCC1`, the result was inactive.
In the case of `C[C@@H]1O[C@@H](O[C@H]2C[C@@H](O)[C@]3(CO)[C@H]4[C@H](O)C[C@]5(C)[C@@H](C6=CC(=O)OC6)CC[C@]5(O)[C@@H]4CC[C@]3(O)C2)[C@H](O)[C@H](O)[C@H]1O`, the AC50 is 0.119 µM (active).
The same measure, in the same setting: the figure for `O=C(CCl)Nc1ccccc1` is 44 µM (active).
Consider `O=C1C[C@@H]2OCC=C3CN4CC[C@]56c7ccccc7N1[C@H]5[C@H]2[C@H]3C[C@H]46`, for which the compound was called inactive.
Still for that read-out and setting: the value for `CCOP(=S)(OCC)OP(=S)(OCC)OCC` was “inactive”.
Same read-out and setting: the entry for `CC1(C)[C@H](C(=O)O[C@H](C#N)c2cccc(Oc3ccccc3)c2)[C@@H]1/C=C(\Cl)C(F)(F)F` is “inactive”; for `CC(C)(c1ccccc1)c1cc(-n2nc3ccccc3n2)c(O)c(C(C)(C)c2ccccc2)c1` it is “inactive”.
For the compound `FC(F)OCC(F)(F)C(F)(F)F`, the result was inactive.
With `CCN(N=O)C(N)=O`, the call was inactive.
The same measure, in the same setting: the entry for `CCOc1ccc(N)cc1` is “inactive”; for `CCCCOP(=O)(CCCC)OCCCC` it is “inactive”; for `O=C(CBr)c1ccc(O)cc1` it is “inactive”.
As for `ClCc1ccccc1CCl`, the compound was called inactive.
The same measure, in the same setting: the value for `c1cc[c]([Sb]([c]2ccccc2)[c]2ccccc2)cc1` was “inactive”; that for `O=[N+]([O-])c1cc([As](=O)(O)O)ccc1O` was “inactive”.
The same measure, in the same setting: the entry for `O=S(=O)(C(Cl)(Cl)Cl)C(Cl)(Cl)Cl` is “inactive”.
On the same count and under the same terms, the entry for `OC[C@@H](O)[C@H]1O[C@@H]2O[C@H](C(Cl)(Cl)Cl)O[C@@H]2[C@H]1O` is “inactive”; for `CC(C)(C1CCC(O)CC1)C1CCC(O)CC1` (stereo not given) it is “inactive”.
With `CCNc1nc(NCC)nc(SC)n1`, the result was inactive.
Still for that read-out and setting: the entry for `O=c1[nH]c(=O)n(Cl)c(=O)n1Cl` is “inactive”; for `N#CS` it is “inactive”.
On to `CC(C)(C)c1cc([N+](=O)[O-])cc(C(C)(C)C)c1O`, for which the concentration at half-maximal activity (AC50) was 16.3 µM (active).
In the case of `Cc1cc(Cl)ccc1OC(C)C(=O)O` (stereo not given), the outcome was inactive.
The same measure, in the same setting: the entry for `C[N+](C)(C)Cc1ccccc1` is “inactive”; for `CCOP(=S)(OCC)Oc1ccc(Cl)cc1Cl` it is “inactive”; for `Fc1cccc(Cl)c1CCl` it is “inactive”.

A further test in a line: ATG_BRE_CIS: Attagene CIS-FACTORIAL HepG2 Assay for human Bone Morphogenetic Protein (BMP) Response Element (BRE) (AID 2282933). The conditions noted are these: HepG2 BMP response element reporter, Attagene transcription factor profiling; actives raise or lower the signal. The gist of the method: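 Fluorescence-labelled reporter cDNA fragments, separated by capillary electrophoresis, gave the signal for this component of a 52-readout multiplex. HepG2 cells were transfected, exposed to chemicals for 24 h, and compared with DMSO using bidirectional fitting.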
As to `NNCCO`, the compound was classed as inactive.
Still for that read-out and setting: the entry for `ClCCN1CCOCC1` is “inactive”.
On the same count and under the same terms, the value for `C[C@@H]1O[C@@H](O[C@H]2C[C@@H](O)[C@]3(CO)[C@H]4[C@H](O)C[C@]5(C)[C@@H](C6=CC(=O)OC6)CC[C@]5(O)[C@@H]4CC[C@]3(O)C2)[C@H](O)[C@H](O)[C@H]1O` was “inactive”; that for `CCOP(=O)(OCC)OC(=CCl)c1ccc(Cl)cc1Cl` was “inactive”.
With `O=C(CCl)Nc1ccccc1`, the AC50 is 5.35 µM (active).
Turning to `O=[N+]([O-])c1cccc2ccccc12`, the result was inactive.
Still for that read-out and setting: the entry for `O=C1C[C@@H]2OCC=C3CN4CC[C@]56c7ccccc7N1[C@H]5[C@H]2[C@H]3C[C@H]46` is “inactive”; for `CCOP(=S)(OCC)OP(=S)(OCC)OCC` it is “inactive”.
On to `CC(C)(c1ccc(O)c(-c2ccccc2)c1)c1ccc(O)c(-c2ccccc2)c1`, for which the compound was classed as inactive.
`CC1(C)[C@H](C(=O)O[C@H](C#N)c2cccc(Oc3ccccc3)c2)[C@@H]1/C=C(\Cl)C(F)(F)F`: the outcome was inactive.
Take `CC(C)(c1ccccc1)c1cc(-n2nc3ccccc3n2)c(O)c(C(C)(C)c2ccccc2)c1`: the call was inactive.
Still for that read-out and setting: the entry for `FC(F)OCC(F)(F)C(F)(F)F` is “inactive”; for `CCN(N=O)C(N)=O` it is “inactive”.
Still for that read-out and setting: the value for `Oc1ccc(Cc2ccc(O)cc2)cc1` was “inactive”.
On the same count and under the same terms, the value for `CCOc1ccc(N)cc1` was “inactive”.
Take `CCCCOP(=O)(CCCC)OCCCC`: the call was inactive.
Same read-out and setting: the value for `O=C(CBr)c1ccc(O)cc1` was “inactive”.
The same measure, in the same setting: the value for `ClCc1ccccc1CCl` was “inactive”; that for `N#CCCC(Br)(C#N)CBr` (stereo not given) was “inactive”; that for `c1cc[c]([Sb]([c]2ccccc2)[c]2ccccc2)cc1` was “inactive”.
Still for that read-out and setting: the entry for `O=[N+]([O-])c1cc([As](=O)(O)O)ccc1O` is “inactive”; for `CC(C=O)Cc1ccc2c(c1)OCO2` (stereo not given) it is “inactive”.
`CCCCOC(C)=O`: the outcome was inactive.
Turning to `O=S(=O)(C(Cl)(Cl)Cl)C(Cl)(Cl)Cl`, the concentration at half-maximal activity (AC50) was 18.7 µM (active).
Take `OC[C@@H](O)[C@H]1O[C@@H]2O[C@H](C(Cl)(Cl)Cl)O[C@@H]2[C@H]1O`: the outcome was inactive.
The same measure, in the same setting: the entry for `C=CC(Cl)CCl` (stereo not given) is “inactive”.
Same read-out and setting: the value for `CC(C)(C1CCC(O)CC1)C1CCC(O)CC1` (stereo not given) was “inactive”.
Same read-out and setting: the entry for `CCNc1nc(NCC)nc(SC)n1` is “inactive”.
`O=c1[nH]c(=O)n(Cl)c(=O)n1Cl`: the compound was called inactive.
The same measure, in the same setting: the entry for `C=CCOC(N)=O` is “inactive”; for `N#CS` it is “inactive”.
On the same count and under the same terms, the entry for `CCCCC(CC)C(=O)Cl` (stereo not given) is “inactive”.
Still for that read-out and setting: the value for `O=S1(=O)OC(c2cc(Br)c(O)c(Br)c2)(c2cc(Br)c(O)c(Br)c2)c2ccccc21` was “inactive”.
With `O=C=Nc1ccc(Cl)cc1`, the compound was classed as inactive.
On to `CC(C)(C)c1cc([N+](=O)[O-])cc(C(C)(C)C)c1O`, for which the AC50 was 2.01 µM (active).
For `Cc1cc(Cl)ccc1OC(C)C(=O)O` (stereo not given), the compound was called inactive.
Same read-out and setting: the entry for `C[N+](C)(C)Cc1ccccc1` is “inactive”; for `CCOP(=S)(OCC)Oc1ccc(Cl)cc1Cl` it is “inactive”.
Same read-out and setting: the entry for `Fc1cccc(Cl)c1CCl` is “inactive”.
